In PubChem BioAssay AID748 (Sanford-Burnham Center for Chemical Genomics, 2007):
In all, about 96,000 compounds went through this assay and about 100 (0.1%) were called active.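 The calls were made as follows: active = displacement above 50% at 20 µM plus a fluorescence interference ratio under 1.5; inactive = the rest.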 Only a selection was taken, and actives are over-represented in it overall. Measured potencies and affinities stand elsewhere.

What follows are molecules tested against Bcl-2-like protein 10 (Homo sapiens) (UniProt Q9HD36) (assay: displacers of TR3 peptide from Bcl-B, primary screen, selectivity assay for Bfl-1 inhibitor project, biochemical, fluorescence polarization, FITC-TR3 peptide (AID 748;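 also: plate controls were wells without compound for no effect and wells lacking Bcl-B protein for full effect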)). Details: FP displacement of FITC-TR3 peptide from Bcl-B; at 20 µM; stronger effect = higher value.

displacement, inactive:
COc1ccc(N2Cc3cccc(C(=O)N4CCOCC4)c3C2=O)cc1 4.6%
CC(C)CC(C(=O)Nn1cnnc1)N1C(=O)c2ccccc2C1=O (centres undefined) -8.4%
Cc1cc(NC(=O)COC(=O)[C@H](C)NC(=O)c2ccccc2)no1 11.4%
COC(=O)c1cn(NC(=O)c2cccc(OC)c2)c(=O)c2ccccc12 10.2%
O=C1C(C=Nc2ccccc2O)=C(O)c2ccccc21 -6.7%
CCOC(=O)c1[nH]c2cc3c(cc2c1NC(=O)CN1CCCCC1C)OCO3 (centres undefined) 9.5%
CCOC(=O)c1nn(-c2ccccc2)c(=O)c2c(N)scc12 -1.6%
CC(CC(=O)N1CCc2ccccc21)c1ccccc1 (centres undefined) 6.2%
CCc1ccc2[nH]c(=O)c(C3C(C#N)=C(N)Oc4c3ccc3cccnc43)cc2c1 (centres undefined) -4.7%
COc1cccc(OCC(=O)NC2CCCCC2)c1 -1.4%
COc1ccc(/C=N/NC(=O)COc2ccccc2-c2ccccc2)cc1 -6.4%
Cn1c(=O)[nH]c(=O)c2c1nc(Br)n2Cc1ccccc1Cl -0.4%
CSc1nnc2n(Cc3ccccc3)c(=O)c3c4c(sc3n12)COC(C(C)C)C4 (centres undefined) 1.6%
CC(C)CC(=O)Nc1cccc(-c2nc3ccccc3o2)c1 5.6%
COc1cc(C2CC(=O)NC3=C2C(=O)CC(C)(C)C3)cc(OC)c1O (centres undefined) -3.3%
Cc1ccc(SC(CC(=O)c2ccc(C)cc2)C(=O)O)cc1 (centres undefined) -5%
Clc1ccc(CN(Cc2ccccc2)C(c2cccs2)c2nnnn2C2CCCC2)cc1 (centres undefined) -9.7%
CC(=O)c1ccc(NC(=O)c2noc3c2CCCCC3)cc1 -0.9%
O=C1C(C2=NC(C(=O)O)C3C(=O)N(c4ccccc4)C(=O)C23)=C(O)c2ccccc21 (centres undefined) -7%
Cc1cc(N)ccc1-n1c(C)ccc1C -6.6%
Cn1cccc1-c1nc2ccc(NC(=O)c3ccc([N+](=O)[O-])cc3)cc2[nH]1 3.8%
CC1Cc2nc(SCC(=O)NC3CCCCC3)n(C)c(=O)c2S1 (centres undefined) -2.6%
CC(=O)Nc1cc(S(=O)(=O)Nc2ccccc2C)c(C)cc1C -3.3%
O=C(O)c1cc(-c2ccco2)nc2ccccc12 18.6%
Cc1ccc(CC(=O)NC(C)CCc2ccccc2)cc1 (centres undefined) 1%
Cc1ccc(S(=O)(=O)NNC(=O)C2Cc3c(ccc4ccccc34)O2)cc1 (centres undefined) -1.6%
O=C(O)C(Cc1ccccc1)N1C(=O)c2ccccc2C1=O (centres undefined) 9.7%
c1coc(CNc2c3c(nc4ccccc24)CCC3)c1 26.6%
COc1cccc(C(=O)NC2CC3CCCC(C2)N3CC(=O)Nc2ccc(N(C)C)cc2)c1 (centres undefined) 7.7%
